# T1: CLTC 1-363 Clathrin_propel+Clathrin-link (domain begin residue: 1, domain end residue: 363), Q00610
# T1 chain: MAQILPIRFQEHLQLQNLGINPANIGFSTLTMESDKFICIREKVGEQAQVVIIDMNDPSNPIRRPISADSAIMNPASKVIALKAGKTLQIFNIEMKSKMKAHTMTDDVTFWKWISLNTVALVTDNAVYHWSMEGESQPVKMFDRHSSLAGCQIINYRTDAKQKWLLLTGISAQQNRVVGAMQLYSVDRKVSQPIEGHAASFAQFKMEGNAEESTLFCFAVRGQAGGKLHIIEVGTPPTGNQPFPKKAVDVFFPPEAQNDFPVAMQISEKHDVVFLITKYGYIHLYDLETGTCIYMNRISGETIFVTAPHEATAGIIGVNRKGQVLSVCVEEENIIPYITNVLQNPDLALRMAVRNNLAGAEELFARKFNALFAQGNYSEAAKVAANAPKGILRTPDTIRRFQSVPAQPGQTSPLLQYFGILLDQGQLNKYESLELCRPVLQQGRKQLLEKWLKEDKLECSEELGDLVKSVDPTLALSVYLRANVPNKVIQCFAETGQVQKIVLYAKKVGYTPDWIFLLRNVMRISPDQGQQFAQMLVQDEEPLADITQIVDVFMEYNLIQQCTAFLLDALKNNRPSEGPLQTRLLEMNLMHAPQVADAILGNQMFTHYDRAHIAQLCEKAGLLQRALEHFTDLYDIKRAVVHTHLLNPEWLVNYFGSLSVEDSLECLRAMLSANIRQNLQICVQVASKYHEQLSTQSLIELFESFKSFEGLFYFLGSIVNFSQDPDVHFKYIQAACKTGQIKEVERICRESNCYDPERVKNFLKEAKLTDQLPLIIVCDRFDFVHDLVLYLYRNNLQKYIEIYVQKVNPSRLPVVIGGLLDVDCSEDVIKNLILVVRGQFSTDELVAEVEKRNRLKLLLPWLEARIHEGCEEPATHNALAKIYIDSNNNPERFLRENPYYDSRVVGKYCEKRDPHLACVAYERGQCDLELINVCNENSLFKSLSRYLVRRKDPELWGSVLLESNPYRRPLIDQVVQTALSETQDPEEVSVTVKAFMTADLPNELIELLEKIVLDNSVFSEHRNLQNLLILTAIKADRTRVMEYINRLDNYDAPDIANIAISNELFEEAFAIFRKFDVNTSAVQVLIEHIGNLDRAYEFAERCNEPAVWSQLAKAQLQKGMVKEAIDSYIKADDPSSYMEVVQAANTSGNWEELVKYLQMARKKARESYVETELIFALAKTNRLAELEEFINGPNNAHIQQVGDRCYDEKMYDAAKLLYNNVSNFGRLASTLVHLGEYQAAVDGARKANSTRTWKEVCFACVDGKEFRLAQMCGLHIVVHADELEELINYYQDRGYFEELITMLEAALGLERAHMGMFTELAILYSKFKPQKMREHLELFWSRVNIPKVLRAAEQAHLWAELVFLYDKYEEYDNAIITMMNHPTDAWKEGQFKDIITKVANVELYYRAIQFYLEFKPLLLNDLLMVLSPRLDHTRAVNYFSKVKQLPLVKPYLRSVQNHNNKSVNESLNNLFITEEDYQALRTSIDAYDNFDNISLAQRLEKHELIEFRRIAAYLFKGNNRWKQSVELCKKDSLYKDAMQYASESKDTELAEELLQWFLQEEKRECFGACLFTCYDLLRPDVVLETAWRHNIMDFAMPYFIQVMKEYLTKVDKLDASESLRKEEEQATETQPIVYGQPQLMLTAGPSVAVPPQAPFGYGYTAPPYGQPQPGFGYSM
# T2: CD2BP2 256-341 GYF (domain begin residue: 256, domain end residue: 341), O95400
# T2 chain: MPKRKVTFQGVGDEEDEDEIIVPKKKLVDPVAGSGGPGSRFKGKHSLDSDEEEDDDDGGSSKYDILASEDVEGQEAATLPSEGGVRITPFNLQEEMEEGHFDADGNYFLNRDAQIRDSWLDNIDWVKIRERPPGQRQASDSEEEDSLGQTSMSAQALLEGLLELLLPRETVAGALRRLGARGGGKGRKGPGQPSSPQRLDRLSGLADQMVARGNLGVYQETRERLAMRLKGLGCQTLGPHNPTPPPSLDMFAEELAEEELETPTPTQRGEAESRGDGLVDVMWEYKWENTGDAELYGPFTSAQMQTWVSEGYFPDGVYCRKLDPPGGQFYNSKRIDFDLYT
# T3: GIGYF2 507-602 GYF (domain begin residue: 507, domain end residue: 602), Q6Y7W6
# T3 chain: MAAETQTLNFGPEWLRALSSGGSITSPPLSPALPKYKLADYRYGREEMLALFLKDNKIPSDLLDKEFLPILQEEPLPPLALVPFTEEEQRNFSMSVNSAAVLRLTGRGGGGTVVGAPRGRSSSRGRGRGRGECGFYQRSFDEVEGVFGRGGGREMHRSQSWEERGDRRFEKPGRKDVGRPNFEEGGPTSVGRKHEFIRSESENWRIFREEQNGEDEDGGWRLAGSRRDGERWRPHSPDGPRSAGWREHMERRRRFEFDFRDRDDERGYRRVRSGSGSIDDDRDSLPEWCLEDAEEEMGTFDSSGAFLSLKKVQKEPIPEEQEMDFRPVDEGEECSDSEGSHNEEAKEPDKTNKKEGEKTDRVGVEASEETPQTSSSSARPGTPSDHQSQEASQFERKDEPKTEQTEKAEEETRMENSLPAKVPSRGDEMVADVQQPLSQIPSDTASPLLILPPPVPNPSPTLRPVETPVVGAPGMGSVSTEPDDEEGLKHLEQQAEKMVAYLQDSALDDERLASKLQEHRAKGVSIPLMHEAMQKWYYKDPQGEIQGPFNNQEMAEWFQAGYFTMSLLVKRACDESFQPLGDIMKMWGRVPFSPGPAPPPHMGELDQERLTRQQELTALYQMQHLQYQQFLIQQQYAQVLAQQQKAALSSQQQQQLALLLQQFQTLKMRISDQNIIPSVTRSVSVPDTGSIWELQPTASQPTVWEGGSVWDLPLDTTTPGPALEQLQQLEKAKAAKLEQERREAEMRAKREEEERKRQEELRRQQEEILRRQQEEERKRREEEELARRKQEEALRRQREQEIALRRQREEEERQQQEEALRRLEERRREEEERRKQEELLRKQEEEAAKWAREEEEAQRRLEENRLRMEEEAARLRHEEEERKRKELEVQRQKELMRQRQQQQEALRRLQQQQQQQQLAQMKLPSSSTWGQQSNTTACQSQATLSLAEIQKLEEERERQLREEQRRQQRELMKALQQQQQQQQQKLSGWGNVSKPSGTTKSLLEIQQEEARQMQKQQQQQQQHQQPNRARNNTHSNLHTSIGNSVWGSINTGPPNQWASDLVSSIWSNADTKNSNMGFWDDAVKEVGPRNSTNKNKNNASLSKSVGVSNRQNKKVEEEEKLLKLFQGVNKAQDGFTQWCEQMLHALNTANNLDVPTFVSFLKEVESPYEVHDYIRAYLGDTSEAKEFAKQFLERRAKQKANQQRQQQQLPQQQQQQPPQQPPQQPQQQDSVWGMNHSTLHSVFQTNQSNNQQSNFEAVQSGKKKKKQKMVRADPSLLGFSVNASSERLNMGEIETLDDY
# Experiments:
# Experiment in all cases: phage ELISA signal ratio (GST-PRM binding over GST background); higher = stronger binding of peptide-phage to the PRM
# [1] = target: DEPDC6 20-129 DEP (domain begin residue: 20, domain end residue: 129)
# Description: (§1)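 Phage-displayed random hexadecapeptides (Cys-free, flanked by invariant Gly linkers, fused to the M13 P8 major coat protein) were selected over 5 rounds against GST-fused human PRM domains. Individual clones from rounds 4-5 were tested by phage ELISA, and positive clones binding the target but not GST were sequenced. Values are the ELISA signal ratio of target over background (GST); the background signal is given separately.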
# [2] = target: DEPDC1B 7-110 DEP (domain begin residue: 7, domain end residue: 110), Q8WUY9
# Description: as §1
# [3] = target: DCTN1 26-97 CAP_GLY (domain begin residue: 26, domain end residue: 97), Q14203
# Description: as §1
# [4] = target: T1, CLTC 1-363 …
# Description: as §1
# [5] = target: T2, CD2BP2 256-341 GYF (domain begin …
# Description: as §1
# [6] = target: CKS1B 1-79 CKS (domain begin residue: 1, domain end residue: 79), P61024
# Description: as §1
# [7] = target: CBX3 109-173 Chromo_shadow (domain begin residue: 109, domain end residue: 173), Q13185
# Description: as §1
# [8] = target: T3, GIGYF2 507-602 GYF (domain begin …
# Description: as §1
# Chain of CKS1B 1-79 CKS (domain begin residue: 1, domain end residue: 79), P61024 (P61024 whole entry): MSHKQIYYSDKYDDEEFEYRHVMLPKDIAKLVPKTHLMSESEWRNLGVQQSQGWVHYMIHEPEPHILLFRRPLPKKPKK
# Chain of DCTN1 26-97 CAP_GLY (domain begin residue: 26, domain end residue: 97), Q14203 (Q14203 whole entry): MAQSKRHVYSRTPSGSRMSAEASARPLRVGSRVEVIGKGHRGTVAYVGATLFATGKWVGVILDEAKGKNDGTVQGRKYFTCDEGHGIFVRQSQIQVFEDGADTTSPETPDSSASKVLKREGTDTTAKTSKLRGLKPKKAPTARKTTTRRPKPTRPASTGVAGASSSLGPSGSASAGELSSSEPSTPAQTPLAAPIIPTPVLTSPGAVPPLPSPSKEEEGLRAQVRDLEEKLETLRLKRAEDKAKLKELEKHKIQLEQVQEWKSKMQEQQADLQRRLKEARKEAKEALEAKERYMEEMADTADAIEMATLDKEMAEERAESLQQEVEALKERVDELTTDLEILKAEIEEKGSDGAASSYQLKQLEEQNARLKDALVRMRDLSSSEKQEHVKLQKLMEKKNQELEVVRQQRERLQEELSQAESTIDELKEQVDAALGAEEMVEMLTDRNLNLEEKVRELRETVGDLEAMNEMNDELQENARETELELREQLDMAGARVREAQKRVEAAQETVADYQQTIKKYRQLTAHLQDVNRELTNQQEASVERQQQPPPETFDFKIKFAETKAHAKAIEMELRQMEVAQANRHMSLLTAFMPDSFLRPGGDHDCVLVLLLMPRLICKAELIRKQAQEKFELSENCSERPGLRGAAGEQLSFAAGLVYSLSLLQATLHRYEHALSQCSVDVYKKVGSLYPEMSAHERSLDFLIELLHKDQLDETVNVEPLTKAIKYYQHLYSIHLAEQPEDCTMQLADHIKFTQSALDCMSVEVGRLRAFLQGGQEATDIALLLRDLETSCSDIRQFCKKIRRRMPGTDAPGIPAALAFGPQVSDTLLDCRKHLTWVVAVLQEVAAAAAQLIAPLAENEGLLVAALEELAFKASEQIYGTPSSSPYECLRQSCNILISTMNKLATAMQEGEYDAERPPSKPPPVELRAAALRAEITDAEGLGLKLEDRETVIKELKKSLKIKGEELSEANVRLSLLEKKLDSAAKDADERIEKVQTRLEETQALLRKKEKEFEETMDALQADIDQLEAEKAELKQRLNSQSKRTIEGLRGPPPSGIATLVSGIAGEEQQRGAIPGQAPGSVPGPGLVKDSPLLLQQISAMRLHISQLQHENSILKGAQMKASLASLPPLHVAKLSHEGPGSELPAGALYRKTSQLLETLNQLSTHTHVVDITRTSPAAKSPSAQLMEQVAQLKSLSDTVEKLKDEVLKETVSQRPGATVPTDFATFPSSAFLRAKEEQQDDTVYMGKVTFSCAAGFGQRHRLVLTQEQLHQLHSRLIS
# Chain of CBX3 109-173 Chromo_shadow (domain begin residue: 109, domain end residue: 173), Q13185 (Q13185 whole entry): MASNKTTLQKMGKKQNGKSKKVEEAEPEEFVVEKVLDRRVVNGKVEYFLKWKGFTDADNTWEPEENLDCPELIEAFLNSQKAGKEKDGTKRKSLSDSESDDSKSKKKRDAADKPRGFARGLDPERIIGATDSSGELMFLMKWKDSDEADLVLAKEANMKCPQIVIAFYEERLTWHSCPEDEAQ
# Chain of DEPDC1B 7-110 DEP (domain begin residue: 7, domain end residue: 110), Q8WUY9 (Q8WUY9 whole entry): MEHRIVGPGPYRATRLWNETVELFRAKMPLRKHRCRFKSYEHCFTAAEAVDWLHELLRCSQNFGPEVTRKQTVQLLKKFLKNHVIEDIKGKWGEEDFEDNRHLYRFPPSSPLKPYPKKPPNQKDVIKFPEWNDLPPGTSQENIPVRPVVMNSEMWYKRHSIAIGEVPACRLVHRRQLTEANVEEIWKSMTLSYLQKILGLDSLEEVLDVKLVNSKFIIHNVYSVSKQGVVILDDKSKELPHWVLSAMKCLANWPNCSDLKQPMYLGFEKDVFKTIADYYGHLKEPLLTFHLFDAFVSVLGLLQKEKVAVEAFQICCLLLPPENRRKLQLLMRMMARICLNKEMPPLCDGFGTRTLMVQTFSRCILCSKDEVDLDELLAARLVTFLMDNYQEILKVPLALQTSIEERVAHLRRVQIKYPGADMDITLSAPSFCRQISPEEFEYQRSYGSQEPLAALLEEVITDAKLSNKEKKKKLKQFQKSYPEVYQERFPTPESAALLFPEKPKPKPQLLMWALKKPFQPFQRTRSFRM
binder,measurement,setting,value
MPVWWEDWYWDWKSMH,phage ELISA signal ratio,[1],6.24
DLPYEWSHFWDSIEHH,phage ELISA signal ratio,[2],4.2
FKEWTWSPVEWGQAES,phage ELISA signal ratio,[3],6.09
YTLTIDELEHWLSAGG,phage ELISA signal ratio,[4],31.7
EDPTLKVGHPPGWSFK,phage ELISA signal ratio,[5],17.6
EVFDLISWDDGMWHSV,phage ELISA signal ratio,[4],28.8
MDSWHYDMIPGEWLRV,phage ELISA signal ratio,[6],34.3
HEFTPPWTWDWDIPHI,phage ELISA signal ratio,[3],7.35
HDVWASSWNWDDFRLN,phage ELISA signal ratio,[7],12.7
MTWTATWYASDPYMEV,phage ELISA signal ratio,[6],28.8
TIPPGYFKWVGEVRDE,phage ELISA signal ratio,[5],16.3
WDGQAWHLSDPYLWEM,phage ELISA signal ratio,[6],17.9
YPYPPGWDSNYAQRVE,phage ELISA signal ratio,[5],19.2
MYEFLIEPEDDWWWWN,phage ELISA signal ratio,[4],26.5
NSMSYMDIVWHSFDTI,phage ELISA signal ratio,[6],19.2
MEWTWEQWDLGADYVK,phage ELISA signal ratio,[3],21.2
SPFVYDIVDLGFPSIM,phage ELISA signal ratio,[4],22.5
QDEWVPWQLWSQWESI,phage ELISA signal ratio,[3],26.4
SQPEQMQWHTYDPYDL,phage ELISA signal ratio,[6],30.4
EVPLWFYNIISEFHET,phage ELISA signal ratio,[1],13.8
HGMDYLNREFPWDWWT,phage ELISA signal ratio,[3],16.6
DLIWWTDLTEEYGTHV,phage ELISA signal ratio,[4],21.9
HWIDSWEGFRARVIPS,phage ELISA signal ratio,[7],12.6
GHPPGWSEFGWEHLVI,phage ELISA signal ratio,[5],16.2
EPPGWEVRQPGMVQVQ,phage ELISA signal ratio,[5],16.9
same,phage ELISA signal ratio,[8],17.5
DFQGIMDSYRAMEINT,phage ELISA signal ratio,[1],20.1
PPPGYSKWTWSVQERV,phage ELISA signal ratio,[5],14.2
MEEPPGYRLNMYAMSY,phage ELISA signal ratio,[5],17.5

# — the supplement of paper PMC7724964
